High-throughput results from PubChem.
Sampled rows, rich in hits. Any-hit rate of the full collection: about 2.7%.
mIDH1 inhibitor: blocks human mutant IDH1 R132H enzyme; 0.093% of 390,000 active; Potency, µM (top dose mostly 76.6 µM), for the others: top-dose activity change, negative = inhibition, usual class: inhibitors; O75874; IDH1-R132H enzyme, NADPH consumption, diaphorase/resazurin fluorescence; AID 602179; further: on the % scale 0 is the no-effect control and ±100 the full control effect; nearly all actives have a fitted effect of over 65% in size
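IDH1-R132H (0.5 ug/mL) preincubated 30 min with compound, then NADPH (0.016 mM) and alpha-KG (2 mM) added; 80 min at RT, pH 7.5. Remaining NADPH coupled via diaphorase/resazurin to fluorescence (540/590 nm); concentration-response curves normalized to no-enzyme control.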
TrxR1 inh: blocks rat thioredoxin reductase 1. O89049. recombinant rTrxR1, NADPH fluorescence consumption, selenite substrate. Potency, µM (highest dose often 114 µM), for the others: top-dose activity change, negative = inhibition, hits mostly inhibitors. 1% of 390,000 active; further: on the % scale 0 is the no-effect control and ±100 the full control effect; nearly all actives have a fitted effect of over 65% in size
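Rat TrxR1 (90 nM in the dispensed reagent) was pre-reduced with 400 uM NADPH for 5 min at room temperature, then incubated with compound for 15 min. After 400 uM selenite was added, NADPH fluorescence (Ex 340/Em 450 nm) was followed for 8 min.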
GLP1R ag: activates the human GLP-1 receptor; P43220; 0.007% of 380,000 active; AID 624172; HEK293 GLP-1R CRE-luciferase, luminescence, 4-6 h; cells express a hypersensitive GLP-1R form; Potency, µM (top dose mostly 45.6 µM), for inactives: at the top dose activation, usual class: activators; further: % of control where 0% means no effect
Target sequence (P43220 whole entry, looked up): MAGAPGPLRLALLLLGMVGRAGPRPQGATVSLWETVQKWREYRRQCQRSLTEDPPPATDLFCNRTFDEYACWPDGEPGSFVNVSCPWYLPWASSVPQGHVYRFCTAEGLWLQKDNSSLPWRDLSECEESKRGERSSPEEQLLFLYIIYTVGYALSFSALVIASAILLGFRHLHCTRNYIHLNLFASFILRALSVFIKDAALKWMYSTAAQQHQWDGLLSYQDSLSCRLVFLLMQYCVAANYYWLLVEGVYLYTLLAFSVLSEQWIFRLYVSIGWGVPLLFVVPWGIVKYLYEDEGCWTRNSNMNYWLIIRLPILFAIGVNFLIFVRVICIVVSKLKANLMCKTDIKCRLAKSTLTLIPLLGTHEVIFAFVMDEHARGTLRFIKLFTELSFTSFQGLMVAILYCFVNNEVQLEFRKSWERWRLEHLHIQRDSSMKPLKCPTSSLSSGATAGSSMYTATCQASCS
TrxR1 substrate: substrates of rat thioredoxin reductase 1. O89049. purified TrxR1 substrate turnover, NADPH consumption readout. Potency, µM (highest dose often 114 µM), inactives show top-dose activity change, negative = substrate turnover. 0.01% of 390,000 active; further: on the % scale 0 is the no-effect control and ±100 the full control effect; nearly all actives have a fitted effect of over 50% in size
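Rat TrxR1, dispensed at 90 nM, was prereduced with 400 uM NADPH (final) for 5 min at ~22 deg C, then incubated with compound 15 min before 400 uM selenite. A first-read NADPH fluorescence drop versus no-compound background flagged substrates.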
GLP1R inv ag: GLP-1 receptor (human) inverse agonism; 1.6% of 410,000 active; AID 624417; HEK293 GLP-1R CRE-luciferase, luminescence, 24 h; GLP-1R form is constitutively active; Potency, µM (highest dose often 38.3 µM), for inactives: top-dose activity change, negative = inhibition, most hits filed as inhibitors; further: on the % scale 0 is the no-effect control and ±100 the full control effect; nearly all actives have a fitted effect of over 55% in size
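qHTS in 1536-well format: reporter HEK293 cells expressing constitutive GLP-1R activity in DMEM + 10% Nu serum, 24 hr with compounds at 37 deg C, luminescence read after 12 min with detection reagent.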
GLP1R cytotox: cytotoxicity counter-screen for GLP-1 receptor inverse agonists. HEK293 cAMP-luciferase reporter cells, luminescence, 24 h. Potency, µM (titrated, usually from 38.3 µM), for the others: at the top dose activity change, negative = inhibition, hits mostly inhibitors. 0.13% of 410,000 active;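 further: loss of luciferase light is scored as toxicity; on the % scale 0 is the no-effect control and ±100 the full control effect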
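Cells in DMEM/10% Nu serum/1% pen-strep, 1536-well format. Pre-incubated 12 h, dosed with 23 nL compound, incubated a further 24 h. Luciferase detection, 12 min at room temp, luminescence.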
Starred values were filed as active, the others as inactive; [ ] = another dose, or the depositor's remark. The call rests on the fitted dose curve; in most records, active means well fitted curve in the direction sought with a large enough effect; inconclusive means small, poorly fitted or top-dose-only effect, or another doubt; inactive means no such curve, though single readings can be large; an effect the other way counts as inactive or inconclusive. Potency means the concentration at half of the fitted maximal effect.

`Cc1cc(C(=O)CCl)c(C)n1-c1c(C)n(C)n(-c2ccccc2)c1=O` gave mIDH1 inhibitor -20%, TrxR1 inh 8.9µM*, GLP1R ag -5%, TrxR1 substrate -1%[57.1 µM], GLP1R inv ag inconclusive and GLP1R cytotox inconclusive.
For COc1ccc(CCNC(=O)COC(=O)Cc2ccccc2)cc1 the results were mIDH1 inhibitor 1%, TrxR1 inh -10%, GLP1R ag 3%, TrxR1 substrate -12%, GLP1R inv ag 1% and GLP1R cytotox -3%.
For N#Cc1c([N+](=O)[O-])cc([N+](=O)[O-])cc1S(=O)(=O)Cc1ccccc1 the results were mIDH1 inhibitor 8%, TrxR1 inh 0.71µM*, GLP1R ag -37%, TrxR1 substrate inconclusive, GLP1R inv ag inconclusive and GLP1R cytotox inconclusive.
Screening Cn1c(O)c(C=Nc2ccccc2)c(=O)n(C)c1=O returned mIDH1 inhibitor 10%, TrxR1 inh 12%[57.1 µM], GLP1R ag 2%, TrxR1 substrate 11%[57.1 µM], GLP1R inv ag -11% and GLP1R cytotox -2%.
For Cc1nn(Cc2ccccc2)c(C)c1C=C1C(=O)NC(=S)NC1=O the results were mIDH1 inhibitor -6%, TrxR1 inh 8.9µM*, GLP1R ag 0%, TrxR1 substrate -4%, GLP1R inv ag 9% and GLP1R cytotox 2%.
Screening Cc1cc(C(=O)CCl)c(C)n1CCc1ccc(F)cc1 returned mIDH1 inhibitor 1%, TrxR1 inh inconclusive, GLP1R ag -4%, TrxR1 substrate -12%[57.1 µM], GLP1R inv ag inconclusive and GLP1R cytotox inconclusive.
`Cc1cccn2c(=O)c3cc(C#N)c(=NC(=O)c4ccccc4)n(Cc4ccco4)c3nc12` gave mIDH1 inhibitor -1%, TrxR1 inh 50µM*, GLP1R ag 4%, TrxR1 substrate 70%, GLP1R inv ag 101% and GLP1R cytotox 266%.
`COc1ccc(C2=C(C(C)=O)Sc3nnc(-c4ccc(C)cc4)n3N2C(C)=O)cc1OC` gave mIDH1 inhibitor inconclusive, TrxR1 inh 15%[57.1 µM], TrxR1 substrate 7%[57.1 µM], GLP1R inv ag 2% and GLP1R cytotox 5%.
For COc1cc(C2C3=C(COC3=O)Oc3cc4c(cc32)OCO4)ccc1O (stereo not drawn) the results were mIDH1 inhibitor 2%, TrxR1 inh 0%[11.4 µM], GLP1R ag 24%, TrxR1 substrate 5%[11.4 µM], GLP1R inv ag inconclusive and GLP1R cytotox inconclusive.
CCOc1ccc(N2C(=O)/C(=C/c3ccc(C)o3)C(=O)NC2=S)cc1 was read as mIDH1 inhibitor -6%, TrxR1 inh 25µM*, GLP1R ag -7%, TrxR1 substrate -3%, GLP1R inv ag 8% and GLP1R cytotox 8%.
For CCOc1ccc(N(Cc2ccc(C(=O)O)cc2)S(=O)(=O)c2ccc(C)cc2)cc1 the results were mIDH1 inhibitor -5%, TrxR1 inh 3%[57.1 µM], GLP1R ag -2%, TrxR1 substrate 5%, GLP1R inv ag inconclusive and GLP1R cytotox inconclusive.
Screening CNc1cc(Cl)c2nonc2c1[N+](=O)[O-] returned mIDH1 inhibitor -9%, TrxR1 inh 0.35µM*, GLP1R ag -11%, TrxR1 substrate -2%[57.1 µM], GLP1R inv ag inconclusive and GLP1R cytotox 7.9µM*.
Screening CC(C)(C)NC(=O)N1c2ccccc2Sc2ccccc21 returned mIDH1 inhibitor -5%, TrxR1 inh -13%, GLP1R ag 15%, TrxR1 substrate -10%, GLP1R inv ag inconclusive and GLP1R cytotox -15%.
For C=C[C@]1(C)C=C2C(=O)[C@@]3(O)OC(=O)[C@@]4(CCCC(C)(C)[C@H]34)[C@@]2(O)CC1 the results were GLP1R ag -18%, GLP1R inv ag inconclusive and GLP1R cytotox inconclusive.
For CC(=O)c1ccccc1OCC(O)CN1CCN(CCN2C(=O)c3cccc4cccc(c34)C2=O)CC1 (stereo not drawn) the results were mIDH1 inhibitor 0%, TrxR1 inh 16%[57.1 µM], GLP1R ag -1%, TrxR1 substrate 5%[57.1 µM], GLP1R inv ag inconclusive and GLP1R cytotox 11µM*.
For CC(=O)O[C@H]1C[C@@H]2CCC3C(CC[C@@]4(C)[C@H]3C[C@H]([N+]3(C)CCCCC3)[C@@H]4OC(C)=O)[C@@]2(C)C[C@@H]1[N+]1(C)CCCCC1 (stereo partly drawn) the results were TrxR1 inh 8%.
CC(C)C(=O)N1CCC(CN=Cc2c(O)n(C3CCCCC3)c(=O)n(C3CCCCC3)c2=O)CC1 was read as mIDH1 inhibitor 4%, TrxR1 inh 11%, GLP1R ag -1%, TrxR1 substrate -4%, GLP1R inv ag 2.8µM* and GLP1R cytotox -2%.
COc1ccccc1-n1c(-c2ccccc2)nc2ccccc2c1=O was read as mIDH1 inhibitor 6%, TrxR1 inh 6%[57.1 µM], GLP1R ag 4%, TrxR1 substrate 3%, GLP1R inv ag inconclusive and GLP1R cytotox 2%.
For NC(c1csc(Nc2ccc(C(F)(F)F)cn2)n1)C1CCCCC1 (stereo not drawn) the results were GLP1R ag -8%, GLP1R inv ag inconclusive and GLP1R cytotox inconclusive.
`O=C1NC(=O)N(c2ccc3c(c2)OCO3)C(=O)/C1=C/c1ccc(N2CCCC2)o1` gave mIDH1 inhibitor 4%, TrxR1 inh inconclusive, GLP1R ag -7%, TrxR1 substrate inconclusive, GLP1R inv ag 20% and GLP1R cytotox -20%.
CCOC(=O)C(O)(c1ccc(NC(=O)c2ccc(Cl)c(Cl)c2)cc1)C(F)(F)F (stereo not drawn) was read as mIDH1 inhibitor 7%, TrxR1 inh 32%, GLP1R ag 1%, TrxR1 substrate 0%, GLP1R inv ag 5µM* and GLP1R cytotox -19%.
Screening CCN1CCN(Cc2ccc(NC(=O)c3ccc(C)c(NC(=O)C(=O)c4c[nH]c5ccccc45)c3)cc2C(F)(F)F)CC1 returned mIDH1 inhibitor -1%, TrxR1 inh -4%, GLP1R ag -7%, TrxR1 substrate -8%, GLP1R inv ag 5.6µM* and GLP1R cytotox inconclusive.
Screening COc1ccccc1OC(=O)Oc1ccccc1OC returned mIDH1 inhibitor 0%, TrxR1 inh 17%[57.1 µM], GLP1R ag 17%, TrxR1 substrate 8%[57.1 µM], GLP1R inv ag inconclusive and GLP1R cytotox -2%.
`CCOP(=O)(OCC)C(NC(=O)Nc1ccc(Cl)c(Cl)c1)c1ccccc1` (stereo not drawn) gave mIDH1 inhibitor -4%, TrxR1 inh 3%[57.1 µM], GLP1R ag 1%, TrxR1 substrate -9%, GLP1R inv ag 8.9µM* and GLP1R cytotox -9%.
